Among the data in ChEMBL document CHEMBL4513154, “CO-ADD screening of Jain University (India) compounds” are Inhibition values, retold here.

What is called Inhibition is the relative decrease from the control value, in per cent.

Potency and affinity values are given separately.

One assay deals with Klebsiella pneumoniae. As to conditions: Concentration 32 ug.mL-1; ASSAY_TEST Inhibition of Bacterial Growth; detection method Absorption (OD600); MEDIA CAMHB; plate type 384well; NBS; CORNING #3640; time 18 hr.
The subject of another assay is Candida albicans. As to conditions: 32 ug/mL.
In a further assay the test system is Cryptococcus neoformans. Conditions: Concentration 32 ug.mL-1; ASSAY_TEST Inhibition of Fungal Growth; detection method Resazurin; Absorption (OD600-OD570); plate type 384well; NBS; CORNING #3640.

Turning to `Clc1ccc(Cn2c(-c3cscn3)nc3c(Cl)cccc32)cn1`, the figures for the Inhibition in the assay on Klebsiella pneumoniae, with Candida albicans and in the assay on Cryptococcus neoformans were 14.39%, 1.41% and -19.98%, respectively.

For `Clc1ccc2c(c1)nc(-c1cscn1)n2Cc1ccc(Cl)nc1`, the Inhibition was -1.17% in the assay with Klebsiella pneumoniae, 2.99% with Candida albicans and -29.64% with Cryptococcus neoformans.

Turning to `Clc1ccc(Cn2c(-c3cscn3)nc3ccccc32)cn1`, the Inhibition is 12.39% in the assay on Klebsiella pneumoniae, 0.69% in the assay with Candida albicans and -39.39% in the assay with Cryptococcus neoformans.
